This is part of a sample that, as a whole, favours compounds with a hit. Of some 79,000 tested, about 15% had one in any assay. Activity calls are given as the source filed them. Rule as the data show it: active = growth inhibition above about 70%; inactive = the rest.
Key:
[1] = NCI Yeast Anticancer Drug Screen. Data for the rad52 strain (AID 147);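 also: 0% = growth of vehicle-treated control cultures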; conditions: S. cerevisiae rad52 mutant growth inhibition, stronger effect = higher value
How it was run: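 Compounds are applied to a genetically defined yeast strain lacking normal DNA damage repair, and inhibition of growth is expressed relative to cultures given vehicle only.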

[2] = NCI Yeast Anticancer Drug Screen. Data for the wt1 strain (AID 149);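 also: 0% = growth of vehicle-treated wt1 cultures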; conditions: S. cerevisiae wt1 strain (SPY 50644) growth inhibition, stronger effect = higher value
How it was run: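 wt1 yeast, compound-treated; % growth inhibition vs vehicle control.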

[3] = NCI Yeast Anticancer Drug Screen. Data for the rad50EPP+ strain (AID 151);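 also: 0% = growth of vehicle-treated control cultures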; conditions: S. cerevisiae rad50 mutant strain, stronger effect = higher value
How it was run: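 Compounds were applied to the rad50EPP+ yeast strain, which bears a defined DNA repair alteration, and growth inhibition was determined relative to vehicle-treated cultures.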

[4] = NCI Yeast Anticancer Drug Screen. Data for the mgt1 strain (AID 153); conditions: S. cerevisiae mgt1 mutant growth inhibition, stronger effect = higher value
How it was run: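 Strain: mgt1 yeast, one of a set carrying defined DNA damage repair or cell cycle control alterations. Compound-treated growth compared with vehicle.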

[5] = NCI Yeast Anticancer Drug Screen. Data for the rad50 strain (AID 155);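 also: 0% = growth of vehicle-only cultures of the same strain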; conditions: S. cerevisiae rad50 strain growth inhibition, stronger effect = higher value
How it was run: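 Genetically altered yeast (DNA repair pathway); compound treatment; growth inhibition vs vehicle ctrl.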

[6] = NCI Yeast Anticancer Drug Screen. Data for the mec2-1 strain (AID 157); conditions: S. cerevisiae mec2-1 strain, stronger effect = higher value
How it was run: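 Strain: mec2-1 (DNA repair/cell cycle alteration). Compound exposure, then growth measured; inhibition expressed relative to vehicle.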

[7] = NCI Yeast Anticancer Drug Screen. Data for the rad14 strain (AID 159);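 also: 0% = growth of vehicle-treated control cultures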; conditions: S. cerevisiae rad14 strain growth inhibition, stronger effect = higher value
How it was run: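 Test compounds were applied to a repair-deficient yeast strain. Its growth was then compared with that of cultures given vehicle alone, and inhibition was expressed relative to those controls.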

[8] = NCI Yeast Anticancer Drug Screen. Data for the sgs1 mgt1 strain (AID 161);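 also: 0% = growth of cultures given vehicle only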; conditions: S. cerevisiae sgs1 mgt1 strain, stronger effect = higher value
How it was run: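 Read-out: growth inhibition vs vehicle controls. Cells: mutant yeast strain deficient in DNA damage repair.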

[9] = NCI Yeast Anticancer Drug Screen. Data for the CLN2oe strain (AID 163);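 also: 0% = growth of vehicle-only control cultures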; conditions: S. cerevisiae CLN2oe strain, stronger effect = higher value
How it was run: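 Growth of a genetically modified yeast strain is measured after compound exposure and compared with cultures given vehicle alone.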

[10] = NCI Yeast Anticancer Drug Screen. Data for the cln2 rad14 strain (AID 165);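 also: 0% = growth equal to vehicle treated cultures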; conditions: S. cerevisiae cln2 rad14 strain, stronger effect = higher value
How it was run: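 Compounds are applied to the cln2 rad14 yeast strain, and growth is then compared with that of vehicle-treated cultures to give inhibition.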

[11] = NCI Yeast Anticancer Drug Screen. Data for the bub3 strain (AID 167); conditions: S. cerevisiae bub3 mutant strain, stronger effect = higher value
How it was run: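 Yeast carrying a defined mutation is treated with each compound, and growth is compared with that of vehicle-exposed cells to give inhibition.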

[12] = NCI Yeast Anticancer Drug Screen. Data for the wt2 strain (AID 169);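 also: 0% = growth of vehicle-treated yeast cultures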; conditions: S. cerevisiae wt2 strain growth inhibition, stronger effect = higher value
How it was run: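 This strain belongs to a panel of yeast strains with defined genetic alterations in DNA damage repair or cell cycle control. Compounds are applied, and growth inhibition is measured against vehicle-treated cultures.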

[13] = NCI Yeast Anticancer Drug Screen. Data for the mlh1 strain (AID 171);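 also: 0% = growth of vehicle-treated control cultures of the same strain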; conditions: S. cerevisiae mlh1 strain growth inhibition, stronger effect = higher value
How it was run: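 Growth of the mutant yeast strain after compound exposure, expressed as inhibition relative to vehicle-only controls.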

[14] = NCI Yeast Anticancer Drug Screen. Data for the sgs1 strain (AID 173);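 also: 0% = growth of vehicle-only control cultures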; conditions: S. cerevisiae sgs1 mutant, stronger effect = higher value
How it was run: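 Growth of a yeast strain bearing a defined genetic alteration is measured after compound treatment. Inhibition is expressed relative to vehicle-only controls.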

[15] = NCI Yeast Anticancer Drug Screen. Data for the mlh1 rad18 strain (AID 175); conditions: S. cerevisiae mlh1 rad18 strain growth inhibition, stronger effect = higher value
How it was run: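 Read-out is yeast growth inhibition, calculated against vehicle-only controls. The compound was applied to a strain engineered with DNA damage repair alterations.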

[16] = NCI Yeast Anticancer Drug Screen. Data for the rad18 strain (AID 177); conditions: S. cerevisiae rad18 mutant growth inhibition, stronger effect = higher value
How it was run: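 Growth of the mutant yeast strain after compound exposure, normalised to vehicle-only cultures.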

[17] = at 5.0 µM (retest, dose inferred, filed as 0.5)
[18] = at 50.0 µM (retest, dose inferred, filed as 5.0)

Measured: growth inhibition

CCCCCCCCSC1=C(Cl)C(=O)C(OC)=C(OC)C1=O
active: [1]; at 100.0 µM 87% | [2]; at 100.0 µM 88% | [3]; at 100.0 µM 73% | [4]; at 100.0 µM 85% | [5]; at 100.0 µM 83% | [6]; at 100.0 µM 80% | [9]; at 100.0 µM 80% | [12]; at 100.0 µM 87% | [13]; at 100.0 µM 78% | [14]; at 100.0 µM 80% | [15]; [18] 84% | [15]; at 50.0 µM 79.3% | [16]; at 100.0 µM 85%
inactive: [1]; at 1.2 µM -25% | [1]; at 3.7 µM -19% | [1]; at 11.0 µM 15% | [1]; at 33.0 µM 53% | [2]; at 1.2 µM -55% | [2]; at 3.7 µM -23% | [2]; at 11.0 µM -17% | [2]; at 33.0 µM 0% | [3]; at 1.2 µM -29% | [3]; at 3.7 µM -44% | [3]; at 11.0 µM -1% | [3]; at 33.0 µM 18% | [4]; at 1.2 µM -30% | [4]; at 3.7 µM -41% | [4]; at 11.0 µM -24% | [4]; at 33.0 µM 17% | [5]; at 1.2 µM -25% | [5]; at 3.7 µM -16% | [5]; [17] 25% | [5]; at 11.0 µM -17% | [5]; at 33.0 µM 19% | [5]; [18] 68% | [5]; at 50.0 µM 22.6% | [6]; at 1.2 µM -37% | [6]; at 3.7 µM -30% | [6]; [17] 24% | [6]; at 11.0 µM -4% | [6]; at 33.0 µM 13% | [6]; [18] 68% | [6]; at 50.0 µM 54.1% | [7]; at 1.2 µM -32% | [7]; at 3.7 µM -11% | [7]; at 11.0 µM -14% | [7]; at 33.0 µM 2% | [7]; at 100.0 µM 66% | [8]; [17] 22% | [8]; [18] 10% | [8]; at 50.0 µM 69.1% | [9]; at 1.2 µM -16% | [9]; at 3.7 µM -6% | [9]; at 11.0 µM 21% | [9]; at 33.0 µM 33% | [10]; [17] 13% | [10]; [18] -24% | [10]; at 50.0 µM 35.1% | [11]; at 1.2 µM -40% | [11]; at 3.7 µM -30% | [11]; [17] 20% | [11]; at 11.0 µM -43% | [11]; at 33.0 µM -15% | [11]; [18] 6% | [11]; at 50.0 µM 59% | [11]; at 100.0 µM 57% | [12]; at 1.2 µM -31% | [12]; at 3.7 µM -19% | [12]; at 11.0 µM -46% | [12]; at 33.0 µM -11% | [13]; at 1.2 µM -38% | [13]; at 3.7 µM -31% | [13]; at 11.0 µM 6% | [13]; at 33.0 µM 27% | [14]; at 1.2 µM -42% | [14]; at 3.7 µM -27% | [14]; at 11.0 µM 8% | [14]; at 33.0 µM 3% | [15]; [17] 36% | [16]; at 1.2 µM -15% | [16]; at 3.7 µM -26% | [16]; at 11.0 µM 1% | [16]; at 33.0 µM 58%

Reference: PubChem BioAssay (NCI)
